Here are results for 16 compounds from PubChem BioAssay (NCATS).

The structures appear in SMILES notation. Results filed as inconclusive are left out. Active and inactive are the calls of the source. Calls follow the shape of the dose curve; as a rule, active = well fitted inhibition curve with a large enough effect in the signal ratio, with a control signal flat (not every such curve was filed as active); inconclusive = small, poorly fitted or top-dose-only effect, or effect the other way, or a change in a side signal; inactive = no such curve, though single readings can be large or run the other way; the % refers to the signal ratio.

Chain of Peroxisome proliferator-activated receptor delta (Homo sapiens) (Q03181 whole entry, looked up): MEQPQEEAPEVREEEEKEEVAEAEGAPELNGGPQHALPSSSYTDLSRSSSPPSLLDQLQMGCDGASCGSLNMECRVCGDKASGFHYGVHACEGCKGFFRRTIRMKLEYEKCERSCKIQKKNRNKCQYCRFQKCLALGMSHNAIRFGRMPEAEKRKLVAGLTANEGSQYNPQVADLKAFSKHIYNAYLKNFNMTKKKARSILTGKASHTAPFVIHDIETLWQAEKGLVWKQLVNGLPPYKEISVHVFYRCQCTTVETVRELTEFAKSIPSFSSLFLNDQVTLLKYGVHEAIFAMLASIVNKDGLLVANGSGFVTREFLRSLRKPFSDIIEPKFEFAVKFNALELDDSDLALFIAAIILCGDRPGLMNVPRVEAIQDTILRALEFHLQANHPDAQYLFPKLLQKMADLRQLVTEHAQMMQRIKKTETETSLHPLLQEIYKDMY

For the assay, the target named is Peroxisome proliferator-activated receptor delta (Homo sapiens) (UniProt Q03181). Put plainly: qHTS assay for small molecule antagonists of peroxisome proliferator-activated receptor delta signaling (AID 588535). The note with it: HEK293T PPARd-UAS-bla, beta-lactamase FRET ratio, 18 h; series mostly up to 76.7 µM; activity change, negative = inhibition: at the top concentration. From the text:
NIH Chemical Genomics Center [NCGC] U.S. Environmental Protection Agency [EPA] National Institutes of Environmental Health Sciences [NIEHS] National Toxicology Program [NTP] NCGC Assay Overview The Peroxisome proliferator-activated receptors (PPARs) are lipid-activated transcription factors of the nuclear receptor superfamily with three distinct subtypes namely PPAR alpha, PPAR delta (also called PPAR beta) and PPAR gamma. All these subtypes heterodimerizes with Retinoid X receptor (RXR) and have different physiological functions. […] This role of PPAR delta implicates the potential use of its ligands in the treatment of metabolic disorders.
NCGC Assay Protocol Summary Using a beta-lactamase reporter-gene under control Peroxisome Proliferator-Activated Receptor delta (PPAR-delta) response element, a cell-based assay [GeneBLAzer (PPAR-delta-UAS-bla assay developed by Invitrogen] was used to measure PPAR-delta ligands signaling. GeneBLAzer PPAR-delta-UAS-bla HEK293T cells were used with assay medium containing 2% charcoal/dextran FBS. The assay was performed in clear bottom black Greiner 1536-well plates. Library compounds were measured for their ability to inhibit the reporter gene activity. Compounds were screened in a titration series in 1536-well format. The fluorescence intensity (405 nm excitation, 460/530 nm emission) was measured using an EnVision plate reader. […] Concentration-response titration points for each compound were fitted to the Hill equation yielding concentrations of half-maximal inhibition (IC50) and maximal response (efficacy) values. qHTS protocol for PPAR-delta beta-lactamase assay in antagonist mode [Step] [Parameter] [Value] [Description] 1. Reagent; 5 uL; 4000 cells/well 2. Incubation; 37 C for 5 hrs 3. Compounds; 23 nL; 0.59 nM to 92 uM 4. […] Incubation; 37 C for 18 hrs 7. Detection reagent; 1 uL of CCF4-dye 8. Incubation; RT for 2 hrs 9. Detection; Fluorescence; Envision plate reader
With `Nc1nc(N)nc(NC2CC2)n1`, the “activity change, negative = inhibition” value is 12.6% (inactive).

Turning to `O=C(O)CCCc1ccc(N(CCCl)CCCl)cc1`, the “activity change, negative = inhibition” value is 8.52% (inactive).

With `O=C1c2ccccc2C(=O)c2ccccc21`, the “activity change, negative = inhibition” value was 3.22% (inactive).

With `Oc1ccc(Cl)cc1`, the “activity change, negative = inhibition” value was -14.3% (inactive).

Take `CCOC(=O)CC(SP(=S)(OC)OC)C(=O)OCC` (stereo unspecified): the “activity change, negative = inhibition” value is 1.51% (inactive).

`COP(=S)(OC)Oc1ccc(SC)c(C)c1`: the outcome was inactive.

Regarding `NCCc1ccc(O)cc1`, the “activity change, negative = inhibition” value was -11.5% (inactive).

Turning to `[N-]=[N+]=CC(=O)OC[C@H](N)C(=O)O`, the “activity change, negative = inhibition” value is 19.5% (inactive).

Regarding `Nc1ccc([As](=O)(O)O)cc1`, the “activity change, negative = inhibition” value is -7.63% (inactive).

With `Clc1ccc(C(c2ccc(Cl)cc2)C(Cl)(Cl)Cl)cc1`, the “activity change, negative = inhibition” value was -33.4% (inactive).

`O=P1(N(CCCl)CCCl)NCCCO1` (stereo unspecified): the result was inactive.

For the compound `COP(=S)(OC)Oc1cc(Cl)c(Cl)cc1Cl`, the “activity change, negative = inhibition” value was 12.2% (inactive).

Regarding `CC(C)c1cccc(C(C)C)c1O`, the “activity change, negative = inhibition” value was -9.9% (inactive).

Turning to `Nc1ccccc1`, the “activity change, negative = inhibition” value was -2.31% (inactive).

With `C[C@]1(O)CC[C@H]2[C@@H]3CCC4=CC(=O)CC[C@]4(C)[C@@]3(F)[C@@H](O)C[C@@]21C`, the “activity change, negative = inhibition” value is -8.46% (inactive).

On to `CCCC(C)(COC(N)=O)COC(N)=O`, for which the “activity change, negative = inhibition” value was -19.9% (inactive).
